Test systems include NCI-H23 lung; NCI-H226 lung; NCI-H322M lung; HOP-62 NSCLC; NCI-H460 lung; HOP-92 NSCLC; NCI-H522 lung; A549/ATCC NSCLC; 786-0 renal; COLO 205 colon; DU-145 prostate; K-562 leukemia; MALME-3M melanoma; MDA-MB-231 breast; RXF 393 renal; SF-268 CNS; SF-295 CNS; SF-539 CNS; UACC-257 melanoma.
What all share (assay): NCI-60 one-dose screen, 48 h (100 = growth as untreated, 0 = no growth, -100 = all killed)
Common to all, as to details: 10 µM unless noted

The structures appear in SMILES notation. The panel holds about 83,000 compounds, 20% with a hit somewhere; the sample as a whole holds those more often.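 Single-concentration screen, 48 h exposure, 96-well plates. Endpoint: percent growth. Below 10 = active.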 Unmarked numbers belong to inactive results. The source made the active and inactive calls.

On to `COc1ccc(C2CC(c3ccc4ccccc4c3)=NN2c2nc(O)c(C3=c4cc(Cl)ccc4=NC3=O)s2)cc1` (stereo unspecified), for which the growth is -40.9% (active) in the assay on NCI-H23 lung; -73.2% (active) with NCI-H226 lung; -29.7% (active) with NCI-H322M lung; -53.8% (active) in the assay with HOP-62 NSCLC; -20% (active) in the assay on NCI-H460 lung; -57.2% (active) in the assay with HOP-92 NSCLC. Besides, the growth was -82% (active) in the assay on NCI-H522 lung; -56% (active) in the assay with A549/ATCC NSCLC; -80.5% (active) in the assay with 786-0 renal; -79.4% (active) in the assay on COLO 205 colon; -20.7% (active) in the assay on DU-145 prostate; -27.2% (active) with K-562 leukemia. Moreover, the growth in the assay on MALME-3M melanoma is -54.3% (active); in the assay on MDA-MB-231 breast, -38.6% (active); in the assay on RXF 393 renal, -67.3% (active); in the assay on SF-268 CNS, -33.6% (active); with SF-295 CNS it was -61.9% (active); with SF-539 CNS, -52.5% (active). The growth in the assay with UACC-257 melanoma is -50.8% (active).
`COc1ccc(-c2cc(-c3ccc(Nc4nc(Nc5ccccc5)nc(Nc5ccc(Cl)cc5)n4)cc3)nc(N)n2)cc1`: the growth in the assay with NCI-H23 lung is 56.6%; in the assay with NCI-H226 lung, 81.2%; in the assay with NCI-H322M lung, 83.3%; in the assay on HOP-62 NSCLC, 57.2%; with NCI-H460 lung, 61.6%; in the assay on HOP-92 NSCLC, 37.6%. The growth in the assay with NCI-H522 lung was 76.3%; in the assay with A549/ATCC NSCLC, 79.5%; in the assay with 786-0 renal it was 51.5%; in the assay with COLO 205 colon, 68.4%; in the assay on DU-145 prostate, 100%; in the assay with K-562 leukemia, 23.7%. Moreover, the growth was 79.2% in the assay with MALME-3M melanoma; 49% in the assay with MDA-MB-231 breast; 75.6% in the assay with RXF 393 renal; 75.8% in the assay on SF-268 CNS; 64.1% with SF-295 CNS; 76.9% in the assay on SF-539 CNS. In addition, in the assay with UACC-257 melanoma, the growth was 77.1%.
Take `NC(=O)CC1(O)C=C(Br)C(=O)C(Br)=C1`: the growth with NCI-H23 lung was 57.3%; in the assay with NCI-H226 lung, -57.6% (active); in the assay with NCI-H322M lung, 113%; with HOP-62 NSCLC, 108%; in the assay on NCI-H460 lung it was 104%; with HOP-92 NSCLC, -50.9% (active). Moreover, the growth is -49.7% (active) in the assay with NCI-H522 lung; 112% in the assay with A549/ATCC NSCLC; 70.8% in the assay with 786-0 renal; -66.1% (active) in the assay on COLO 205 colon; 105% in the assay with DU-145 prostate; -29.6% (active) with K-562 leukemia. In addition, the growth is -34.3% (active) in the assay on MALME-3M melanoma; 113% with MDA-MB-231 breast; -32.6% (active) in the assay with RXF 393 renal; 89.3% in the assay with SF-268 CNS; 115% in the assay with SF-295 CNS; 96.1% in the assay with SF-539 CNS. Besides, the growth with UACC-257 melanoma was 80.9%.
Take `COc1cc(/C=C/c2nc(Nc3ccc(S(=O)(=O)Nc4cc(C)on4)cc3)c3ccccc3n2)ccc1O`: the growth with NCI-H23 lung is 74.3%; in the assay with NCI-H226 lung, 85.8%; in the assay on NCI-H322M lung it was 87.8%; in the assay with HOP-62 NSCLC, 78.8%; in the assay with NCI-H460 lung it was 65.5%; with HOP-92 NSCLC, 83.9%. Also, the growth is 42.4% in the assay on NCI-H522 lung; 75.3% in the assay on A549/ATCC NSCLC; 94.4% with 786-0 renal; 106% with COLO 205 colon; 92.2% in the assay with DU-145 prostate; 17.8% in the assay with K-562 leukemia. Also, the growth was 62.6% with MALME-3M melanoma; 62.8% with MDA-MB-231 breast; 76.1% in the assay on SF-268 CNS; 70.8% in the assay on SF-295 CNS; 61.9% in the assay with SF-539 CNS; 83.2% in the assay with UACC-257 melanoma.
For `CC[C@]1(O)C[C@H]2CN(CCc3c([nH]c4ccccc34)[C@@](C(=O)OC)(c3cc4c(cc3OC)N(C=O)[C@H]3[C@@](O)(C(=O)OC)[C@H](OC(C)=O)[C@]5(CC)C=CCN6CC[C@]43[C@@H]65)C2)C1`, the growth was 290% in the assay on NCI-H23 lung; 28.2% in the assay on NCI-H226 lung; 43.7% in the assay with NCI-H322M lung; 11.7% with HOP-62 NSCLC; -2.68% (active) in the assay with NCI-H460 lung; 72.3% with HOP-92 NSCLC. Further, the growth with NCI-H522 lung was -13.1% (active); in the assay on A549/ATCC NSCLC, 16.6%; with 786-0 renal, 12.4%; in the assay with COLO 205 colon, -57.2% (active); with DU-145 prostate it was -42.5% (active); in the assay on K-562 leukemia it was -0.624% (active). Further, the growth in the assay with MALME-3M melanoma was 45.4%; in the assay on MDA-MB-231 breast, -27.1% (active); with RXF 393 renal it was -36% (active); in the assay with SF-268 CNS, 23.9%; in the assay on SF-295 CNS, 13.6%; in the assay with SF-539 CNS it was -28.7% (active). For the same compound, the growth in the assay on UACC-257 melanoma was 5.68% (active).
Consider `O=[N+]([O-])c1cccc(/C=C/c2ccccn2)c1`, for which the growth in the assay on NCI-H23 lung is 76.1%; in the assay with NCI-H226 lung, 74.9%; in the assay on NCI-H322M lung, 134%; in the assay with HOP-62 NSCLC, 73.2%; with NCI-H460 lung, 91%; in the assay with HOP-92 NSCLC, 34.7%. For the same compound, the growth in the assay with NCI-H522 lung was 72.1%; with A549/ATCC NSCLC, 73.5%; in the assay on 786-0 renal, 53.3%; with COLO 205 colon, 105%; in the assay on DU-145 prostate, 78.3%; in the assay with K-562 leukemia, 67.4%. In addition, the growth with MALME-3M melanoma is 114%; in the assay on MDA-MB-231 breast, 87.3%; in the assay with RXF 393 renal, 69.3%; in the assay with SF-268 CNS it was 76.9%; in the assay with SF-295 CNS, 71.1%; in the assay with SF-539 CNS, 68.6%. The growth in the assay with UACC-257 melanoma is 102%.
On to `CCC(O)(C(c1ccccc1)c1ccccn1)C(c1ccccc1)c1ccccn1` (stereo unspecified), for which the growth in the assay with NCI-H23 lung was 110%; in the assay on NCI-H226 lung, 104%; in the assay with NCI-H322M lung, 98.6%; in the assay on HOP-62 NSCLC it was 106%; in the assay on NCI-H460 lung it was 110%; in the assay on HOP-92 NSCLC, 109%. Also, the growth is 102% with NCI-H522 lung; 104% in the assay with A549/ATCC NSCLC; 105% with 786-0 renal; 105% with COLO 205 colon; 103% in the assay on DU-145 prostate; 101% in the assay with K-562 leukemia. Moreover, the growth was 94.4% with MALME-3M melanoma; 120% with MDA-MB-231 breast; 118% in the assay on RXF 393 renal; 95.3% in the assay on SF-268 CNS; 122% in the assay on SF-295 CNS; 92.1% in the assay with SF-539 CNS. Besides, the growth in the assay with UACC-257 melanoma was 112%.
With `COc1ccc(C(=O)/C=C/c2cc3c(c(OC)c2)OCC(=O)N3)cc1`, the growth is 58.5% with NCI-H23 lung; 87.6% with NCI-H226 lung; 87.8% with NCI-H322M lung; 87.4% in the assay on HOP-62 NSCLC; 9.81% (active) in the assay on NCI-H460 lung; 39.5% in the assay on HOP-92 NSCLC. For the same compound, the growth was 46.4% in the assay on NCI-H522 lung; 78% with A549/ATCC NSCLC; 14.5% in the assay on 786-0 renal; 77% in the assay on COLO 205 colon; -20.7% (active) with DU-145 prostate; 7.5% (active) with K-562 leukemia. For the same compound, the growth in the assay with MALME-3M melanoma is 88.4%; with MDA-MB-231 breast, 67.7%; with RXF 393 renal, 49.7%; with SF-268 CNS it was 21.4%; in the assay with SF-295 CNS, 88.7%; in the assay with SF-539 CNS, 7.09% (active). In the assay on UACC-257 melanoma, the growth is 91.6%.

(Values after PubChem BioAssay (NCI).)
